This note sets out measurements from PubChem BioAssay (NCATS).

Results filed as inconclusive are left out. Entries that show only a call come without a potency. The source made the active and inactive calls. The call rests on the fitted dose curve; in most records, active means well fitted curve in the direction sought with a large enough effect; inconclusive means small, poorly fitted or top-dose-only effect, or another doubt; inactive means no such curve, though single readings can be large; an effect the other way counts as inactive or inconclusive.

In one experiment the target is Calcium and integrin-binding protein 1 (Homo sapiens) (UniProt Q99828). The experiment is described as follows: Primary qHTS for Identification of Calcium Integrin Binding Protein 1 (CIB1) Competitor (AID 1508620).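 Further: GST tagged CIB1 binding a fluorescein labelled alphaIIb integrin peptide tracer; top concentration of the series differs between compounds.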 The conditions noted are these: CIB1-GST / FITC-alphaIIb peptide fluorescence polarization; series mostly up to 57.7 µM. Summed up: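 Fluorescence polarization competition: CIB1-GST (1 uM final) preincubated with compound 15 min at room temperature, then FITC-labeled alphaIIb peptide (100 nM final) added for another 15 min. Polarization read at Ex 480/Em 540.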
Calcium and integrin-binding protein 1 (Homo sapiens), sequence (Q99828 whole entry, looked up): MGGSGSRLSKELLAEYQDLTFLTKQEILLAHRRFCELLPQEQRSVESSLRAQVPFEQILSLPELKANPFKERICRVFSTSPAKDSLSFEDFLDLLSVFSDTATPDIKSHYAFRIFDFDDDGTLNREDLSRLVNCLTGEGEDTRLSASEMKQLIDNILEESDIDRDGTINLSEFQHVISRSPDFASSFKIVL
For `COc1ccc(Nc2cc(-c3cnc(N)nc3)nc(N3CCOCC3)n2)cn1`, the Potency result was “inactive”.

For the compound `C[C@@]12C(=O)OC(=O)[C@@]1(C)C1CCC2O1`, the Potency entry is “inactive”.

`Cc1ccc([N+](=O)[O-])cc1S(=O)(=O)N(C)N=Cc1cnc2ccc(Br)cn12`: the Potency result was “inactive”.

Turning to `COC(=O)[C@@H]1CC2=CC(=O)CC[C@]2(C)[C@@]23O[C@@H]2C[C@@]2(C)[C@H](CC[C@@]24CCC(=O)O4)[C@@H]13`, the Potency entry is “inactive”.

As for `c1cncc(CN2CCC(n3ncc4c(N5CCOCC5)nc(-c5ccc6[nH]ccc6c5)nc43)CC2)c1`, the Potency entry was “inactive”.

For the compound `N#CC(=C(O)c1ccc(Cl)cc1Cl)c1nc2cc(Cl)ccc2c(=O)[nH]1`, the Potency result was “inactive”.

Turning to `CN[C@H]1[C@@H](O)[C@@H]2O[C@@H]3O[C@H](C)CC(=O)[C@]3(O)O[C@@H]2[C@@H](NC)[C@H]1O`, the Potency result is “inactive”.

On to `CCc1cc(C(C)=NOCc2ccc(C3CCCCC3)c(C(F)(F)F)c2)ccc1CN1CC(C(=O)O)C1`, for which the Potency entry was “inactive”.

Regarding `COc1ccc(C=Cc2cc(OC)c(OC)c(OC)c2)cc1NC(=O)[C@H](N)CO`, the Potency entry was “inactive”.

As for `CC(O)(C#Cc1ccc2c(c1)N(c1nc(N)ncc1Cl)CC2)c1nccs1` (stereo not drawn), the Potency result is “inactive”.

Consider `CC(C)OC(=O)[C@H](C)N[P@](=O)(OC[C@H]1O[C@@H](n2ccc(=O)[nH]c2=O)[C@](C)(F)[C@H]1O)Oc1ccccc1`, for which the Potency result is “inactive”.

`COc1cc(C)c(C=CC(C)=CC=CC(C)=CC(=O)O)c(C)c1C`: the Potency entry was “inactive”.

Take `CCc1c(O)cc(O)c(C(=O)c2ccc(OCCN3CCOCC3)c(OC)c2)c1CC(=O)N(CCOC)CCOC`: the Potency result was “inactive”.

As to `CN1C(C(=O)Nc2ccccn2)=C(O)c2sc(Cl)cc2S1(=O)=O`, the Potency entry is “inactive”.

On to `CCOC(=O)N1CCN([N+]([O-])=NOc2ccc([N+](=O)[O-])cc2C#N)CC1`, for which the Potency entry is “inactive”.

`Cn1cc(C=CC(=O)c2cccc(F)c2)cc1C=CC(=O)NO`: the Potency entry is “inactive”.

Take `Oc1ccc([C@@H]2Oc3ccc(O)cc3[C@@H]3CCC[C@@H]32)cc1`: the Potency entry is “inactive”.

`FC(F)c1nc2ccccc2n1-c1nc(N2CCOCC2)nc(N2CCOCC2)n1`: the Potency result was “inactive”.

`COc1ccc(C(C)=O)c(O)c1`: the Potency entry is “inactive”.

Consider `CC(C)c1cc(C(C)C)c(CC(=O)NS(=O)(=O)Oc2c(C(C)C)cccc2C(C)C)c(C(C)C)c1`, for which the Potency entry was “inactive”.

`C#Cc1cccc(Nc2ncnc3cc(OCCOC)c(OCCO)cc23)c1`: the Potency entry was “inactive”.

Regarding `CN(C)CC(=O)N1CCC(c2ccc(NC(=O)c3ncc(C#N)[nH]3)c(C3=CCCCC3)c2)CC1`, the Potency entry was “inactive”.

Regarding `O=C1NC(=O)C(=Cc2ccc3nccc(-c4ccncc4)c3c2)S1`, the Potency result was “inactive”.

As to `Cc1noc(-c2ccc(CSCCC(=O)O)cc2)c1NC(=O)OC(C)c1ccccc1Cl` (stereo not drawn), the Potency entry is “inactive”.

`Cn1cnc2c(F)c(Nc3ccc(Br)cc3F)c(C(=O)NOCCO)cc21`: the Potency result was “inactive”.

Turning to `Cc1nc(NC(=O)N2CCC[C@@H]2C(N)=O)sc1-c1ccnc(C(C)(C)C(F)(F)F)c1`, the Potency result was “inactive”.

Consider `CS(=O)(=O)N1CCc2c(-c3cnc(N)nc3)nc(N3CCOCC3)nc21`, for which the Potency entry was “inactive”.

In the case of `COc1cc(C=CC(=O)CC(=O)C=Cc2ccc(O)c(OC)c2)ccc1O`, the Potency result is “inactive”.

Turning to `O=c1[nH]c(=O)n([C@H]2C[C@@H](O)[C@@H](CO)O2)cc1F`, the Potency entry is “inactive”.

As to `CCCCCCCCCCCCCCCC(=O)OC[C@@H](NC(=O)C(Cl)Cl)[C@H](O)c1ccc([N+](=O)[O-])cc1`, the Potency result was “inactive”.

Consider `C=C1C(=CC=C2CCC[C@]3(C)[C@@H]([C@H](C)CCCC(C)(C)O)CC[C@@H]23)C[C@@H](O)C[C@@H]1O`, for which the Potency entry is “inactive”.

Regarding `CN1CCc2c(c3ccccc3n2Cc2ccc(C(=O)NO)cc2)C1`, the Potency result is “inactive”.

As to `NC(=O)N1CCC(CC(=O)N2CCC([C@H]3c4ncc(Br)cc4CCc4cc(Cl)cc(Br)c43)CC2)CC1`, the Potency result was “inactive”.

For `O=C(NNC(=O)c1ccc(CNS(=O)(=O)c2ccc(F)c(Cl)c2)cc1)c1ccccc1`, the Potency result was “inactive”.

As for `O=C(Nc1cc2cc[nH]c2cn1)c1ccccc1`, the Potency result is “inactive”.

As to `CC(=O)O[C@@]12CO[C@H]1C[C@H](O)[C@@]1(C)C(=O)[C@H](O)C3=C(C)[C@@H](OC(=O)C(O)[C@@H](NC(=O)OC(C)(C)C)c4ccccc4)C[C@@](O)([C@@H](OC(=O)c4ccccc4)[C@@H]21)C3(C)C` (stereo partly drawn), the Potency entry was “inactive”.

Consider `Cc1[nH]c(C=C2C(=O)Nc3ccccc32)c(C)c1CCC(=O)O`, for which the Potency result is “inactive”.

On to `CC(C)(N)c1ccc(-c2nc3ccccc3nc2-c2ccccc2)cc1`, for which the Potency entry was “inactive”.

Consider `CC(C)n1cnc2c(NCCc3ccc(O)cc3)nc(-c3csc4ccccc34)nc21`, for which the Potency entry is “inactive”.

Tested on in a further experiment: not listed separately
The experiment is described as follows: Primary qHTS for small molecule stabilizers of the endoplasmic reticulum resident proteome: Secreted ER Calcium Modulated Protein (SERCaMP) assay (AID 1508630). The conditions noted are these: SH-SY5Y GLuc-SERCaMP (Gaussia luciferase released on ER calcium loss) secretion, thapsigargin, luminescence; series mostly up to 38.4 µM. In a few lines:
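GLuc-SERCaMP-expressing SH-SY5Y cells, pretreated 16 h with compound, are challenged with thapsigargin to empty ER calcium stores; after 4 h, coelenterazine is added directly to the medium and luminescence is imaged.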
Background: qHTS replaces the single test concentration by a dilution series.
Turning to `COc1ccc(Nc2cc(-c3cnc(N)nc3)nc(N3CCOCC3)n2)cn1`, the result was inactive.

As for `C[C@@]12C(=O)OC(=O)[C@@]1(C)C1CCC2O1`, the outcome was inactive.

As for `Cc1ccc([N+](=O)[O-])cc1S(=O)(=O)N(C)N=Cc1cnc2ccc(Br)cn12`, the outcome was inactive.

`COC(=O)[C@@H]1CC2=CC(=O)CC[C@]2(C)[C@@]23O[C@@H]2C[C@@]2(C)[C@H](CC[C@@]24CCC(=O)O4)[C@@H]13`: the outcome was inactive.

For the compound `c1cncc(CN2CCC(n3ncc4c(N5CCOCC5)nc(-c5ccc6[nH]ccc6c5)nc43)CC2)c1`, the outcome was inactive.

On to `N#CC(=C(O)c1ccc(Cl)cc1Cl)c1nc2cc(Cl)ccc2c(=O)[nH]1`, for which the outcome was inactive.

Take `CN[C@H]1[C@@H](O)[C@@H]2O[C@@H]3O[C@H](C)CC(=O)[C@]3(O)O[C@@H]2[C@@H](NC)[C@H]1O`: the outcome was inactive.

As for `CCc1cc(C(C)=NOCc2ccc(C3CCCCC3)c(C(F)(F)F)c2)ccc1CN1CC(C(=O)O)C1`, the result was inactive.

In the case of `COc1ccc(C=Cc2cc(OC)c(OC)c(OC)c2)cc1NC(=O)[C@H](N)CO`, the outcome was inactive.

For `CC(O)(C#Cc1ccc2c(c1)N(c1nc(N)ncc1Cl)CC2)c1nccs1` (stereo not drawn), the result was inactive.

For `CC(C)OC(=O)[C@H](C)N[P@](=O)(OC[C@H]1O[C@@H](n2ccc(=O)[nH]c2=O)[C@](C)(F)[C@H]1O)Oc1ccccc1`, the outcome was inactive.

In the case of `COc1cc(C)c(C=CC(C)=CC=CC(C)=CC(=O)O)c(C)c1C`, the outcome was inactive.

On to `CCc1c(O)cc(O)c(C(=O)c2ccc(OCCN3CCOCC3)c(OC)c2)c1CC(=O)N(CCOC)CCOC`, for which the result was inactive.

With `CN1C(C(=O)Nc2ccccn2)=C(O)c2sc(Cl)cc2S1(=O)=O`, the outcome was inactive.

Take `CCOC(=O)N1CCN([N+]([O-])=NOc2ccc([N+](=O)[O-])cc2C#N)CC1`: the result was inactive.

In the case of `Cn1cc(C=CC(=O)c2cccc(F)c2)cc1C=CC(=O)NO`, the result was inactive.

For the compound `Oc1ccc([C@@H]2Oc3ccc(O)cc3[C@@H]3CCC[C@@H]32)cc1`, the outcome was inactive.

Consider `FC(F)c1nc2ccccc2n1-c1nc(N2CCOCC2)nc(N2CCOCC2)n1`, for which the outcome was inactive.

Consider `COc1ccc(C(C)=O)c(O)c1`, for which the outcome was inactive.

`CC(C)c1cc(C(C)C)c(CC(=O)NS(=O)(=O)Oc2c(C(C)C)cccc2C(C)C)c(C(C)C)c1`: the outcome was inactive.

`C#Cc1cccc(Nc2ncnc3cc(OCCOC)c(OCCO)cc23)c1`: the outcome was inactive.

For the compound `CN(C)CC(=O)N1CCC(c2ccc(NC(=O)c3ncc(C#N)[nH]3)c(C3=CCCCC3)c2)CC1`, the outcome was inactive.

As for `O=C1NC(=O)C(=Cc2ccc3nccc(-c4ccncc4)c3c2)S1`, the result was inactive.

`Cc1noc(-c2ccc(CSCCC(=O)O)cc2)c1NC(=O)OC(C)c1ccccc1Cl` (stereo not drawn): the result was inactive.

For `Cn1cnc2c(F)c(Nc3ccc(Br)cc3F)c(C(=O)NOCCO)cc21`, the result was inactive.

Take `Cc1nc(NC(=O)N2CCC[C@@H]2C(N)=O)sc1-c1ccnc(C(C)(C)C(F)(F)F)c1`: the result was inactive.

`CS(=O)(=O)N1CCc2c(-c3cnc(N)nc3)nc(N3CCOCC3)nc21`: the outcome was inactive.

As to `COc1cc(C=CC(=O)CC(=O)C=Cc2ccc(O)c(OC)c2)ccc1O`, the outcome was inactive.

Consider `O=c1[nH]c(=O)n([C@H]2C[C@@H](O)[C@@H](CO)O2)cc1F`, for which the outcome was inactive.

`CCCCCCCCCCCCCCCC(=O)OC[C@@H](NC(=O)C(Cl)Cl)[C@H](O)c1ccc([N+](=O)[O-])cc1`: the result was inactive.

`C=C1C(=CC=C2CCC[C@]3(C)[C@@H]([C@H](C)CCCC(C)(C)O)CC[C@@H]23)C[C@@H](O)C[C@@H]1O`: the result was inactive.

Consider `CN1CCc2c(c3ccccc3n2Cc2ccc(C(=O)NO)cc2)C1`, for which the result was inactive.

As to `NC(=O)N1CCC(CC(=O)N2CCC([C@H]3c4ncc(Br)cc4CCc4cc(Cl)cc(Br)c43)CC2)CC1`, the outcome was inactive.

`O=C(NNC(=O)c1ccc(CNS(=O)(=O)c2ccc(F)c(Cl)c2)cc1)c1ccccc1`: the outcome was inactive.

Turning to `O=C(Nc1cc2cc[nH]c2cn1)c1ccccc1`, the outcome was inactive.

On to `CC(=O)O[C@@]12CO[C@H]1C[C@H](O)[C@@]1(C)C(=O)[C@H](O)C3=C(C)[C@@H](OC(=O)C(O)[C@@H](NC(=O)OC(C)(C)C)c4ccccc4)C[C@@](O)([C@@H](OC(=O)c4ccccc4)[C@@H]21)C3(C)C` (stereo partly drawn), for which the result was inactive.

On to `Cc1[nH]c(C=C2C(=O)Nc3ccccc32)c(C)c1CCC(=O)O`, for which the result was inactive.

On to `CC(C)(N)c1ccc(-c2nc3ccccc3nc2-c2ccccc2)cc1`, for which the result was inactive.

Consider `CC(C)n1cnc2c(NCCc3ccc(O)cc3)nc(-c3csc4ccccc34)nc21`, for which the result was inactive.
